Measurements published in ChEMBL document CHEMBL3988442, “University of Dundee, Small-Polar-MMV Screening Library” (2021).
Out of some 67,000 compounds screened, about 300 (0.45%) showed an effect of 50% or more. Many of the other results were omitted from the sample, so strong results are more common in it than they were.

Target: Polyketide synthase Pks13 (Mycobacterium tuberculosis (strain ATCC 25618 / H37Rv)) (UniProt I6X8D2)
Assay: Mycobacterium tuberculosis Polyketide synthase 13 Thioesterase (PKS13)
Format: functional
Design: scale not given: in the data most compounds retested in dose-response had high values
Details: 30 µM

Chain of Polyketide synthase Pks13 (Mycobacterium tuberculosis (strain ATCC 25618 / H37Rv)) (I6X8D2 whole entry): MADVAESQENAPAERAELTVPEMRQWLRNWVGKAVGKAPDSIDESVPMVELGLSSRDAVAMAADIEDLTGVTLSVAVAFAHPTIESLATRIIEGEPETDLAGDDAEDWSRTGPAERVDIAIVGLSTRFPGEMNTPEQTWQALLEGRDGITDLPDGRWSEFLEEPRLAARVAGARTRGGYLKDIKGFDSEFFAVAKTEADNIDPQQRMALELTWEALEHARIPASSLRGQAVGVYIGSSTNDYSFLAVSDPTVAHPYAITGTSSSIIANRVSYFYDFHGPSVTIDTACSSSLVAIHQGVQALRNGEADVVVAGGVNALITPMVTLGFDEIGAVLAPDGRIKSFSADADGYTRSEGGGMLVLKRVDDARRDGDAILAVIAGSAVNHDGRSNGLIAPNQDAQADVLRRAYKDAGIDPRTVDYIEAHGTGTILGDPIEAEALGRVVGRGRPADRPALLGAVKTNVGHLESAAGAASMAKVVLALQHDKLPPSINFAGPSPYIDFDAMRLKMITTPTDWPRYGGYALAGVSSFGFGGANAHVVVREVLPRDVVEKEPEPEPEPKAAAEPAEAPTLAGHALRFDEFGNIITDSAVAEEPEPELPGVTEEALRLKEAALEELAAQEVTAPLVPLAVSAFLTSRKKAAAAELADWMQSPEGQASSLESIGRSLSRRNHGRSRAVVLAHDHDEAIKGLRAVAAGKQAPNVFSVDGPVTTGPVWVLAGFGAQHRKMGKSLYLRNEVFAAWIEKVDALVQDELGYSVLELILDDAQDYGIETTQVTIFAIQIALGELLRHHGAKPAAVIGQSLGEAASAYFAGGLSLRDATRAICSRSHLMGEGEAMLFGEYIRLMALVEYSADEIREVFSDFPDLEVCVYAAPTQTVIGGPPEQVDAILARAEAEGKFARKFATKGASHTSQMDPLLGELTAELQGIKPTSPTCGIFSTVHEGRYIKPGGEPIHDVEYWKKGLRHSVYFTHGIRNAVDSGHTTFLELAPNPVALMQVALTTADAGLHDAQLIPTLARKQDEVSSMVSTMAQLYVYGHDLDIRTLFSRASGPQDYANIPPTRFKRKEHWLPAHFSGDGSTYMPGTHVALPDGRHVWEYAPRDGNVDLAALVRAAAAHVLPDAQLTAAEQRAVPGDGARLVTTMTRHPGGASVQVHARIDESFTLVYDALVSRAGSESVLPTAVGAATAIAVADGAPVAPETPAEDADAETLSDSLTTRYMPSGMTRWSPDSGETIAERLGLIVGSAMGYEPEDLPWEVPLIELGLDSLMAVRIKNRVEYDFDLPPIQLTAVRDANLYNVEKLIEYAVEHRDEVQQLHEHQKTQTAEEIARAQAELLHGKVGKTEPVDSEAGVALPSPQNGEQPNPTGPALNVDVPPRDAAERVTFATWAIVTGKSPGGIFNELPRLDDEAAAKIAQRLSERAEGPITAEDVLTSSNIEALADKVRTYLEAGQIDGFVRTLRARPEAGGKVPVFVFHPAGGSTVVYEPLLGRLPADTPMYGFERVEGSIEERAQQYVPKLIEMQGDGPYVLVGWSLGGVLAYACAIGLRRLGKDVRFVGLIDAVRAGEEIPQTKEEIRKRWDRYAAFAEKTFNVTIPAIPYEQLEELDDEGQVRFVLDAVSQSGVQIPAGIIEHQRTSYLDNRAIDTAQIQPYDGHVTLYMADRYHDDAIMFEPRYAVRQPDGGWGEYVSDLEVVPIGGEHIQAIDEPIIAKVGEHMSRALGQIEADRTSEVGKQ

Row | SMILES | Percent Effect [%]
1 | CN(Cc1ccco1)C[C@H]1OC[C@@H]2CCN(Cc3cccs3)C[C@@H]21 | -7.96
2 | Cc1cccc(CN2C[C@H]3C[C@H](C(=O)NCc4cccnc4)[C@@H](C2)O3)c1 | 2.63
3 | Cn1ncc2c1CN(Cc1cccnc1)CC2COCC1CC1 (configuration not stated) | 60.5
4 | OCCCN1CCCC1c1nc(Cc2ccc(F)cc2)no1 (configuration not stated) | 11.8
5 | COCCN1C[C@@H]2CN(c3ncccn3)C[C@@H]2C1=O | 54.8
6 | CCOc1cc(/C=C/c2ncc(C(=O)O)s2)cc(Br)c1O | 59.8
7 | Cc1cccc(NC(=O)c2[nH]nc(C(C)C)c2Br)n1 | 73.4
8 | CCS(=O)(=O)CCN1CCC(N(C)Cc2noc(C(C)C)n2)C1 (configuration not stated) | -4.58
9 | O=C1CC(c2ccc(F)cc2)c2snc(C(=O)O)c2N1 (configuration not stated) | -1.41
10 | CCc1[nH]c2c(CNc3cc(C)nc(NC)n3)cc(C)cc2c1C | 5.91
11 | CC1=N[C@@]2(CC[C@@H]3CN(S(=O)(=O)C4CC4)C[C@@H]32)C(=O)N1CC(C)C | -51.1
12 | CN(C)C[C@@H]1CN(C(=O)c2cc(F)ccc2F)C[C@@H]1CO | -27.8
13 | O=C(Cc1ccccn1)N1CCC2(CC1)[C@H](O)C[C@@H]2O | 7.55
14 | O=C(C1CC1)N1CCN2C[C@@H](CO)[C@H](c3ccccc3)[C@H]2C1 | 2.09
15 | N#Cc1ccc(C(=O)O)nc1/C=C/c1cccc(Cl)c1 | 51.4
16 | CNC(=O)[C@H]1C[C@@H]2CN(C(=O)c3cncc(C)c3)C[C@@H]2N1C | 19.6
17 | O=C1N(C2CCCCC2)C[C@H]2CN(C3CCC3)CCN12 | 5.32
18 | Fc1cnc(N2CC[C@@H](N3CCOCC3)[C@@H]2Cc2ccccc2)nc1 | -4.97
19 | CC(C)C(=O)N1C[C@H]2CCCN[C@H]2C1 | -32.8
20 | OCCCNc1nc(O)c2c(n1)-c1ccccc1CC21CCCCC1 | 13.8
21 | Cn1ccnc1CN1C[C@H](N2CCOCC2)[C@@H]2OCCC[C@@H]21 | -10.5
22 | CCc1nnc(CN2CCOC(Cn3cc(C)cn3)C2)o1 (configuration not stated) | 52.7
23 | Cn1ccc(C(=O)NCc2ccc(CN3CCCC3)cc2)cc1=O | -2.41

Row | SMILES | Percent Effect [%]
24 | CCS(=O)(=O)N1C[C@H](c2nc(C)no2)C[C@H]2OCC[C@H]21 | 5.36
25 | COc1ccc(C2(C(=O)N3CC[C@@]4(O)CCNC[C@H]4C3)CCCC2)cc1 | -3.94
26 | Cc1cccc(CN2C(=O)C[C@H]3[C@@H]2CCN3Cc2ccco2)n1 | -23.1
27 | Cc1ccc(NC(C)(C)c2nnnn2-c2ccc(Cl)cc2)c(C)c1 | 43.2
28 | NC(=O)c1ccccc1-n1cc(-c2cccc(C(=O)O)c2)cn1 | 61.5
29 | CCOCC1CCCN(C(=O)NCc2ccc(-c3ccn[nH]3)cc2)C1 (configuration not stated) | 56.4
30 | Cc1cnc(N2CCC3(CCN(CC4CC4)C3=O)CC2)nc1 | 71.3
31 | CC(NC(=O)Nc1cccnc1N1CCCC1)c1nncn1C (configuration not stated) | 56
32 | CCO[C@H]1CC[C@H]2[C@H]1OCCN2C(=O)c1nn(C)c2ccccc12 | -2.76
33 | O=C(CSc1ccccn1)N1CCN(CCO)[C@@H]2CS(=O)(=O)C[C@@H]21 | 0.423
34 | Cc1cnc(CNC(=O)[C@@]23CCO[C@@H]2CCN(c2ncccn2)C3)cn1 | -4.01
35 | CCc1ccc(NC(=O)N2C[C@H]3C[C@H](C(=O)N4CCCC4)[C@@H](C2)O3)cc1 | -33.7
36 | O=C(c1ccccc1F)N1CC[C@@H]2CN(c3ncccn3)CCO[C@@H]2C1 | 12
37 | Cc1noc([C@]23COC[C@H]2CN(S(=O)(=O)C2CC2)C3)n1 | -31.1
38 | O=c1[nH]c(NC2CCCC2)nc2nccc(-c3ccco3)c12 | 52.1
39 | Cc1nn(C)cc1-c1ccnc(N(C)Cc2ccoc2)n1 | 139
40 | CS(=O)(=O)N1CCO[C@@H]2CN(C(=O)C3CC(F)(F)C3)C[C@@H]2C1 | -14.3
41 | Cn1nc(-c2ccccc2)cc1[C@H]1CN2CC[C@H]1C[C@@H]2CNS(C)(=O)=O | -32.5
42 | c1cc(CN2CC[C@H]3CO[C@H](CN4CCOCC4)[C@H]3C2)cs1 | -3.35
43 | CC(C)c1cc(N2CCC[C@H](N)C2)n2nccc2n1 | -7.75
44 | CCNc1nc(-c2cccnc2)c(-c2ccnc(NCCO)n2)s1 | 37.6
45 | Cc1nn(C)cc1-c1ccnc(N(C)Cc2cnn(C)c2)n1 | -7.71
46 | Cc1nnc(N2C[C@@H]3CCCO[C@@H]3[C@H](N(C)C)C2)s1 | 26.3

Row | SMILES | Percent Effect [%]
47 | O=S(=O)(c1c(N2CCCC2)ccc2nonc12)N1CCCC1 | 32.4
48 | CCn1c(Cn2cncn2)nnc1C1CCN(C[C@H]2[C@@H]3CNC[C@@H]32)CC1 | -3.59
49 | C[C@@H]1C[C@@H]2CCN(C(=O)c3ccncn3)C[C@H]2O1 | -3.96
50 | COc1ccc2nc(C3CC3)cc(C(=O)NCC(=O)N(C)C)c2c1 | -13.4
51 | CC(C)c1cc(CN2CCNCC2)no1 | 18.9
52 | COCC(=O)N1CC[C@H]2C[C@H](c3nnc(C4CC4)o3)O[C@@H]2C1 | -6.34
53 | O=C(c1ccnnc1)N1CCN2C[C@H](Oc3cccnc3)C[C@H]2C1 | -17.2
54 | COC(=O)c1ccc(NC2CCN(CC(F)(F)F)C2=O)cc1C (configuration not stated) | 62.3
55 | CCOC(=O)[C@]12CCCN(Cc3ccsc3)C[C@H]1CN(CCOC)C2 | -32.4
56 | CC(=O)N1CCCC1c1ccc(Br)cn1 (configuration not stated) | 61.5
57 | CCCOc1cccc(NS(=O)(=O)c2cc(C(=O)O)cs2)c1 | 40.8
58 | Cn1cc(CN2C[C@H]3CCN(C(=O)c4cscn4)C[C@H]3C2)cn1 | -3.8
59 | Fc1ccc(CN2CCO[C@H]3[C@H](Oc4ccccn4)CC[C@@H]32)cc1 | 13.6
60 | O=C(c1ccc(-n2ccnc2)cc1)N1CCCC1 | -36.5
61 | Cc1cnc(N2CCC(c3ccncc3)CC2)nc1-c1ccnn1C | -33.3
62 | O=C1[C@@H]2CCN(Cc3ccoc3)C[C@@H]2OCCN1c1cccnc1 | -7.12
63 | CCCn1ncc(CN2C[C@@H]3CCCN3C[C@@H]2Cc2ccccc2)c1C | 21.5
64 | CCOc1cccc(NS(=O)(=O)c2cc(C)c(C(=O)O)s2)c1 | 33.3
65 | NC(=O)N1CC[C@@H]2O[C@H](COCC(=O)N3CCCC3)CC[C@@H]21 | 9.98
66 | CCC[C@H]1CN(S(C)(=O)=O)C[C@@H]1NC(=O)c1ccc(COC)cc1 | 125
67 | Cc1ccc(-c2cc(C(=O)NCCCc3csc(N)n3)[nH]n2)o1 | -10.8
